Measurements: the supplement of paper PMC11732987, “Enantioselective OTUD7B fragment discovery through chemoproteomics screening and high-throughput optimisation” (Communications Chemistry, 2025)

Assays:
Assay in all cases: log2 ratio of Biotin-Ahx-Ub-VS probe labelling (fragment/DMSO); higher = less target engagement (more negative = stronger competition), active = hit call of the paper (q ≤ 0.05, log2 ratio ≤ -1)
Details in all cases: compound concentration: 200 uM; treatment time: 3 h
OTUD6B = target: T1, OTUD6B (UniProt Q8N6M0)
T1 sequence (whole entry): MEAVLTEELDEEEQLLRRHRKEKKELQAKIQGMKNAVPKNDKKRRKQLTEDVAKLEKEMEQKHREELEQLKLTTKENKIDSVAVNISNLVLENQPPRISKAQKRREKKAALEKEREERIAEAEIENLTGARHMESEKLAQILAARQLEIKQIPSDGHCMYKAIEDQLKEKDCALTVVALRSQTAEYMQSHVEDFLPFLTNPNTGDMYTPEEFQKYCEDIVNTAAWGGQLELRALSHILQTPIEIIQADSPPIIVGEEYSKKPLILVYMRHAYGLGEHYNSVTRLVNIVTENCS
In short: (§1)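 The table lists average log2 ratios of fragment over vehicle, from an unpaired t-test on global-median-normalised Spectronaut label-free quantities. Proteins with ≥2 unique peptides were used. Samples were HEK293T lysate (495 µg) treated in triplicate with fragment at 200 µM or vehicle for 3 h, then with Biotin-Ahx-Ub-VS (0.5 µM final) for 1 h, with labelled DUBs NeutrAvidin-enriched and run by diaPASEF LC-MS/MS.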

OTUD7B = target: T2, OTUD7B (UniProt Q6GQQ9)
T2 sequence (whole entry): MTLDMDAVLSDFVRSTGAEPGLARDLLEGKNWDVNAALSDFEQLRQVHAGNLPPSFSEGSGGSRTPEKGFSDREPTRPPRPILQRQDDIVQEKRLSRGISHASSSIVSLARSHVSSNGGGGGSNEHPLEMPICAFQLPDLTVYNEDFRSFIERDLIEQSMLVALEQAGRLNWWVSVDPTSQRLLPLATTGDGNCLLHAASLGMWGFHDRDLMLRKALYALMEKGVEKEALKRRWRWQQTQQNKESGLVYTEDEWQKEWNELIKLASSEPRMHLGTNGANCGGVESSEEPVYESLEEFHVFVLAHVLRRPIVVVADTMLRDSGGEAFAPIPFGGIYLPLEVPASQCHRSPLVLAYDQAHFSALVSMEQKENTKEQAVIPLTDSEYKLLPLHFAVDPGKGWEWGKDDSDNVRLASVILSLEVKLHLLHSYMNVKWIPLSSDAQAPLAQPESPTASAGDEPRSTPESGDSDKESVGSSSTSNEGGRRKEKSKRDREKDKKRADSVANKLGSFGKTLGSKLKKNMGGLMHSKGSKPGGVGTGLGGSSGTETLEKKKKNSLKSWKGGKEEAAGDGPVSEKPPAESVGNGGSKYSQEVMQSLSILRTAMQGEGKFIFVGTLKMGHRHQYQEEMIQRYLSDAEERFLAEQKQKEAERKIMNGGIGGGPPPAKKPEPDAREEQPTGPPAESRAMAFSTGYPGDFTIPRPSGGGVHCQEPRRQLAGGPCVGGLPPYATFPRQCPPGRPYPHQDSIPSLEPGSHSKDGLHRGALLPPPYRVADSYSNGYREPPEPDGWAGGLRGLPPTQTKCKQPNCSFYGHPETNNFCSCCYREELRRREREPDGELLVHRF
In short: as §1

PRPF8 = PRPF8 (UniProt Q6P2Q9)
In short: as §1

PSMD7 = target: T3, PSMD7 (UniProt P51665)
T3 sequence (whole entry): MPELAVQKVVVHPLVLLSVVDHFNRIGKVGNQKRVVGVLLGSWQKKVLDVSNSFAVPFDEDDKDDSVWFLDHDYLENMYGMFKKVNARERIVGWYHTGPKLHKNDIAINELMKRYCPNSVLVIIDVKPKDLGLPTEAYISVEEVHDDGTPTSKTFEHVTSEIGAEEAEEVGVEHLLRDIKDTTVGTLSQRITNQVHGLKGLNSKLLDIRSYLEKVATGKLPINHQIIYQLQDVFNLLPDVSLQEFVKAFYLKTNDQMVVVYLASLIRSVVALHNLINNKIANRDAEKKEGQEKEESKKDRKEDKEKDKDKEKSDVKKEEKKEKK
In short: as §1

UCHL1 = UCHL1 (UniProt P09936)
In short: as §1

UCHL3 = target: T4, UCHL3 (UniProt P15374)
T4 sequence (whole entry): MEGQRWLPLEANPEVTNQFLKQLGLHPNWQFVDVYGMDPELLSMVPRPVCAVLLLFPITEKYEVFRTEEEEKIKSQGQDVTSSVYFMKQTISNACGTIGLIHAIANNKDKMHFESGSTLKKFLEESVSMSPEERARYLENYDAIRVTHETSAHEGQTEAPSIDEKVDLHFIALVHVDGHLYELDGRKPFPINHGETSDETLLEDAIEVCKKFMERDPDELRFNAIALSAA
In short: as §1

UCHL5 = target: T5, UCHL5 (UniProt Q9Y5K5)
T5 sequence (whole entry): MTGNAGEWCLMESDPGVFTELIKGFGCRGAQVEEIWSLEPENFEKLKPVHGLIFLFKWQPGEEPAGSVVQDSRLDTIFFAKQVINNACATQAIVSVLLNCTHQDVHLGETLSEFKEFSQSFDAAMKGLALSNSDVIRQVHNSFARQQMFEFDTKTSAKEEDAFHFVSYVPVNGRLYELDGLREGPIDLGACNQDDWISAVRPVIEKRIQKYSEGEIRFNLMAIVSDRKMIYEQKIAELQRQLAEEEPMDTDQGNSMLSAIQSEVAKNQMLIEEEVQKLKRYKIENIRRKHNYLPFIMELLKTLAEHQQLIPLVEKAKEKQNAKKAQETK
In short: as §1

USP10 = USP10 (UniProt Q14694)
In short: as §1

USP15 = target: T6, USP15 (UniProt Q9Y4E8)
T6 sequence (whole entry): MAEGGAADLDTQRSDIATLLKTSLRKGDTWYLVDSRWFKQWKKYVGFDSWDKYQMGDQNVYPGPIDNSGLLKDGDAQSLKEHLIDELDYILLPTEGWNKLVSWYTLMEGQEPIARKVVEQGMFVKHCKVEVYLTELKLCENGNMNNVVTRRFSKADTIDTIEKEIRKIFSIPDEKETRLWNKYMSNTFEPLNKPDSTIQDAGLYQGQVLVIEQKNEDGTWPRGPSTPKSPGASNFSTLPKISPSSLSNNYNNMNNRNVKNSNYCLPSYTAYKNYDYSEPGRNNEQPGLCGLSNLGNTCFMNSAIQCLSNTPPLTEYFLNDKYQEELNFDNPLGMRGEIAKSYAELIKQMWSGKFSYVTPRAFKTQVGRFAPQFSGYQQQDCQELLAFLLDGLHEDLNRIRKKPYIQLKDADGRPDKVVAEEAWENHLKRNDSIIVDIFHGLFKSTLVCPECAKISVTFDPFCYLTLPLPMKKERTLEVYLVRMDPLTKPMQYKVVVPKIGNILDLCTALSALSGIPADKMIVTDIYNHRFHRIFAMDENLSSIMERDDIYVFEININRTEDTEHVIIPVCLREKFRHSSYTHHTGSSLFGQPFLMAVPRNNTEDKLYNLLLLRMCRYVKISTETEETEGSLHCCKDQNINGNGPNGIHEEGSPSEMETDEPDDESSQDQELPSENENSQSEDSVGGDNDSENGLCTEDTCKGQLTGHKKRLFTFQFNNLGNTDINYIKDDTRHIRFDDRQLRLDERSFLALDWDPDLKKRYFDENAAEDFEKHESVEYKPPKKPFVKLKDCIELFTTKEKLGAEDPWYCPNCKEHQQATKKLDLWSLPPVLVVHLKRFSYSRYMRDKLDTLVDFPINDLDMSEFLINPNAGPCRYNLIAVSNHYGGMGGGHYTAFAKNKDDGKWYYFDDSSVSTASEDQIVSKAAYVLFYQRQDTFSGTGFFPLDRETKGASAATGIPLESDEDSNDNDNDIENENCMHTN
In short: as §1

USP16 = USP16 (UniProt Q9Y5T5)
In short: as §1

Measured: log2 ratio of Biotin-Ahx-Ub-VS probe labelling

UCHL1, sequence (P09936 whole entry, looked up): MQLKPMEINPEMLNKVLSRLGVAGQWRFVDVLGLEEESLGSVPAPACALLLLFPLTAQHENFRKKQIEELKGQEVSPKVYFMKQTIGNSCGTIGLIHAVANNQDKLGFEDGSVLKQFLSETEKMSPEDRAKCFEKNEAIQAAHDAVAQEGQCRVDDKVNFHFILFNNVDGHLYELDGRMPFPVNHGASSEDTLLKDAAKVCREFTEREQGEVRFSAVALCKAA
USP10, sequence (Q14694 whole entry): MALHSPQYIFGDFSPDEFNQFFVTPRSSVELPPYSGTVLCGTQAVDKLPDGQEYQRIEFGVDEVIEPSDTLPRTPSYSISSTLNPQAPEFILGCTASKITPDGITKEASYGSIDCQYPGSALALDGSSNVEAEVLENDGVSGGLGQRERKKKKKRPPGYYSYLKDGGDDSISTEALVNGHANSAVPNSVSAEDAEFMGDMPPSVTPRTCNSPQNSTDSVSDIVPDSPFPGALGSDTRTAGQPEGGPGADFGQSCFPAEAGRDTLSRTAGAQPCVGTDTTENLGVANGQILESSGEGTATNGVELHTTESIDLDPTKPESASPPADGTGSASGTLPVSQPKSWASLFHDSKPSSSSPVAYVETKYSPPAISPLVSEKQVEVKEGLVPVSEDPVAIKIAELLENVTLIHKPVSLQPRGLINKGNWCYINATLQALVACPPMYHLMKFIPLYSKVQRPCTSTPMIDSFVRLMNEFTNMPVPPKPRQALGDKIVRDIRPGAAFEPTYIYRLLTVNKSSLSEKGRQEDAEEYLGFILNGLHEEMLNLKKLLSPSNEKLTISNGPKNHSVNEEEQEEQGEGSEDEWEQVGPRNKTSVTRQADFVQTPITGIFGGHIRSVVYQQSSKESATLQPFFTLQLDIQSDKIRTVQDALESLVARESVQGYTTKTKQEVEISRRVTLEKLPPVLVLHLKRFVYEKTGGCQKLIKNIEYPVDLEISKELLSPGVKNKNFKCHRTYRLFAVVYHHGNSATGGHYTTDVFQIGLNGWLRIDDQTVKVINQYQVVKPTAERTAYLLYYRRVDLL
USP16, sequence (Q9Y5T5 whole entry, looked up): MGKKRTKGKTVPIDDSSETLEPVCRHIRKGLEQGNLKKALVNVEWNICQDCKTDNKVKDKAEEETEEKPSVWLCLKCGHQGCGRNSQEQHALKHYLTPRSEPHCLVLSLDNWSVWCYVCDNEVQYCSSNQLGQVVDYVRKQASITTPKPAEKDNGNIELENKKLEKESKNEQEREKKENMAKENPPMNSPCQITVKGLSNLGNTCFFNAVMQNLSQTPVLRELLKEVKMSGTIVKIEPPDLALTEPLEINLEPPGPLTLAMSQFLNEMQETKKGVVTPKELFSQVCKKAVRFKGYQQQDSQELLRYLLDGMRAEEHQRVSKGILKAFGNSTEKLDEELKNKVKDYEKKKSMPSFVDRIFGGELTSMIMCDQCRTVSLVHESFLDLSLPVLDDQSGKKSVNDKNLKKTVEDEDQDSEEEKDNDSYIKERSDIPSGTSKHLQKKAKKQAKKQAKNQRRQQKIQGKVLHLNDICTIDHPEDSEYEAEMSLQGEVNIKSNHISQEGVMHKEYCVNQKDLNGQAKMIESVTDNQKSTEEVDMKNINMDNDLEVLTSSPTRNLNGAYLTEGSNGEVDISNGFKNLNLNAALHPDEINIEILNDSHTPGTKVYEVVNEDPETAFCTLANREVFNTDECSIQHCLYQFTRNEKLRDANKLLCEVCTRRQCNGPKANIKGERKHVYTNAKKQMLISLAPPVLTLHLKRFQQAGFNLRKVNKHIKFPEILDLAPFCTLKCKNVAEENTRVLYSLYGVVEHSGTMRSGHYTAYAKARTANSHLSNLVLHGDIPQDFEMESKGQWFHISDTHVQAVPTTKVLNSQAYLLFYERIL

Cl.O=C(CCl)NCCc1ncc(F)cc1F
inactive: OTUD6B -0.346 | OTUD7B -0.663 | PRPF8 -0.0362 | PSMD7 -0.45 | UCHL3 0.191 | UCHL5 -0.376 | USP10 -0.075 | USP15 -0.3 | USP16 -0.0122
active: UCHL1 -1.7
